PubChem BioAssay (NCI)
The panel holds about 83,000 compounds, 20% with a hit somewhere; the sample as a whole holds those more often.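 Treatment: one concentration, 48 hours, 96-well format. Scoring: percent growth, with anything below 10 considered active.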 Unmarked numbers belong to inactive results. Activity calls are given as the source filed them.

Tested on: MDA-MB-468 breast
Assay: NCI-60 one-dose screen, 48 h (100 = growth as untreated, 0 = no growth, -100 = all killed)
Conditions: 10 µM unless noted

Structure (SMILES)	growth
CC1(C)CC[C@]23CC[C@]4(C)[C@H](CC[C@@H]5[C@@]6(C)CCNCC(C)(C)[C@@H]6CC[C@]54C)[C@H]2[C@H]1OC3	65.4%
COc1cc(-c2csc(NC(=O)c3cc(C(F)(F)F)cc(C(F)(F)F)c3)n2)cc(OC)c1OC	6.71% (active)
COc1cc(Cn2c(SCC(=O)Nc3cc(OC)c(OC)c(OC)c3)nc3ccccc3c2=O)cc(OC)c1OC	72.7%
COc1ccc(C(=O)n2nc(CC(=O)NCc3ccccc3)nc2N)cc1	105%
